The entries come from a sample that favours hits as a whole.
ALOX12 inh: blocks human arachidonate 12S-lipoxygenase | P18054 | purified 12hLO, xylenol orange hydroperoxide absorbance | Potency, µM (top dose mostly 108 µM), for inactives: top-dose activity change, negative = inhibition, most hits filed as inhibitors | 580,000 tested, 1.1% active | AID 1671190; further: potency means the concentration at half of the fitted maximal effect
Target sequence (P18054 whole entry, looked up): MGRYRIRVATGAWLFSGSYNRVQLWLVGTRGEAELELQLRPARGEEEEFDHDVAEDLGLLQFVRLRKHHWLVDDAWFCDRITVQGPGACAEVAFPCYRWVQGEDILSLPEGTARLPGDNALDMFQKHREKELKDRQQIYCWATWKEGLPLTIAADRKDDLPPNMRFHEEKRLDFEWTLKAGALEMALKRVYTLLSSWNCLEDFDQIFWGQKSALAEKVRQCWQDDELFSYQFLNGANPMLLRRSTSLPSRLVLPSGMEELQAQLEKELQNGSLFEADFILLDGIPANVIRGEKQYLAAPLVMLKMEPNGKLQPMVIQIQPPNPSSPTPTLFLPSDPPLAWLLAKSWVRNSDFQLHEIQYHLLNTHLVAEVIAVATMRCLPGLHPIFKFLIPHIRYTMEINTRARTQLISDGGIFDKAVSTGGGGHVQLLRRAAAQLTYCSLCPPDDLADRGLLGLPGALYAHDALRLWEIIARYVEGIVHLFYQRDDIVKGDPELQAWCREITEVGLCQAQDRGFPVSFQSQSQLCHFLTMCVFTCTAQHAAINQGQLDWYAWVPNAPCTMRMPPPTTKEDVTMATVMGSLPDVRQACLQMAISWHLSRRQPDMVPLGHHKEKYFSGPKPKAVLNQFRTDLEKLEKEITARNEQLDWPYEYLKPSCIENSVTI
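Hydroperoxide product was detected by ferrous iron/xylenol orange as the 573 to 405 nm absorbance ratio. Arachidonic acid at 40 uM (final) was turned over for 30 min at room temperature by 150 nM human 12hLO, pH 7.0 Hepes buffer, after 15 min compound preincubation.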
HT1080NT lethal: kills 2HG-producing HT-1080-NT fibrosarcoma cells; 360,000 tested, 1.6% active; Potency, µM (top dose mostly 46.1 µM), for the others: at the top dose activity, negative = less viability, hits mostly cytotoxic; HT-1080-NT fibrosarcoma viability, CellTiter-Glo ATP luminescence, 48 h; AID 686970;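 further: NT is the 2HG producing partner of a matched IDH1 knockdown line; potency means the concentration at half of the fitted maximal effect; 0% = DMSO-treated cells and -100% = media-only wells without cells; nearly all actives have a fitted effect of over 55% in size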
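Read-out is CellTiter-Glo luminescence after 10 minutes at room temperature, following 48 hours' compound treatment of HT-1080-NT cells (750 cells/well, RPMI, 5% FBS, 37 degrees C).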
IL1B secr inh: blocks inflammasome-driven IL-1 beta release; THP-1 LPS/ATP IL-1B secretion, AlphaLISA, 16 h; stronger effect = lower value; activity change, % at 57.5 µM; 360,000 tested, 4.7% active; AID 743279; in the data active means activity change below about -50%; inconclusive means mostly about -30% to -49%
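Secreted IL-1B measured by AlphaLISA bead assay after 16 h compound exposure of THP-1 cells; compounds (final up to 57.5 uM) added 1 h before LPS (250 ng/mL) and ATP (1.25 mM) stimulation; lower signal means less secretion.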
HT1080 IDH1KD tx: kills HT-1080 cells with IDH1 knockdown | HT-1080 IDH1 knockdown viability, ATP luminescence, 48 h | AID 686971 | Potency, µM (series often up to 46.1 µM), without a hit: at the highest dose activity, negative = toxicity, hits mostly cytotoxic | 360,000 tested, 2% active;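 further: potency means the concentration at half of the fitted maximal effect; 0% = DMSO wells and -100% = cell-free medium wells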
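Assay cells: HT-1080 with IDH1 knockdown, 750 per well, RPMI/5% FBS. Exposure: 48 h at 37 °C following 2 h pre-incubation. Read: CellTiter-Glo luminescence; fitted concentration-response, curve class assigned.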
TDP1 cell noCPT: qHTS for Inhibitors of human tyrosyl-DNA phosphodiesterase 1 (TDP1): qHTS in cells in absence of CPT; DT40 Tdp1-/- hTDP1 cells, no CPT, ATP luminescence, 48 h; Potency, µM (top dose mostly 46.2 µM), for the others: top-dose activity change, negative = growth inhibition, actives largely listed as inhibitors; 420,000 tested, 15% active; further: potency means the concentration at half of the fitted maximal effect; nearly all actives have a fitted effect of over 55% in size
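Growth kinetics read by CellTiter-Glo luminescence after ≥48 hr at 37 °C. Cells: DT40 Tdp1-/- stably carrying human TDP1, 400 per well, compound exposure in the absence of CPT (DMSO vehicle).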
DT40 TDP1 CPT: growth inhibition of DT40 Tdp1-/-;hTDP1 cells with camptothecin (screen for TDP1 inhibitors). Potency, µM (titrated, usually from 46.2 µM), inactives show top-dose activity change, negative = growth inhibition, usual class: inhibitors. chicken DT40 Tdp1-/-;hTDP1 cells + 20 nM CPT, ATP luminescence, 48 h. 420,000 tested, 12% active; further: potency means the concentration at half of the fitted maximal effect; nearly all actives have a fitted effect of over 55% in size
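Chicken DT40 Tdp1-/- cells stably complemented with human TDP1 were seeded at 400 cells/well in medium containing 20 nM camptothecin, exposed to pin-transferred compounds, and grown at 37 °C for at least 48 hr. Viability was read as ATP luminescence.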
Active calls of the source: *; ? = inconclusive; . = not tested or not shown; ! = not confirmed by another sample; [ ] = remark or other dose. Unless noted, the call rests on the fitted dose curve; in most records, active means well fitted curve in the direction sought with a large enough effect; inconclusive means small, poorly fitted or top-dose-only effect, or another doubt; inactive means no such curve, though single readings can be large; an effect the other way counts as inactive or inconclusive. Unless noted, on the % scale 0 is the no-effect control and ±100 the full control effect.

SMILES	ALOX12 inh	HT1080NT lethal	IL1B secr inh	HT1080 IDH1KD tx	TDP1 cell noCPT	DT40 TDP1 CPT
C=CCN(CC=C)C(=S)NC(=O)/C=C/c1ccc(C)cc1	-19.6%	12.5%	3.3	-1.1%	?	-16.3%
COc1cc2nc(NC3CCN(C)CC3)nc(N3CCCN(C)CC3)c2cc1OC	.	9.0%	.	-3.4%	?	?
Cc1noc([C@@H]2CN(S(=O)(=O)c3ccc4c(c3)OCCO4)C[C@H]2C(N)=O)n1	6.1%	.	.	.	.	.
CC(C)(O)C#Cc1ccc([C@@H]2C[C@H]3CN(c4ccccc4)C(=O)[C@]34CCCN24)s1	-12.2%	-22.9%	-71.6*	?	?	-23.8%
O=C(NCCc1ccc(Cl)cc1)C1CCC(CNc2nc(=S)[nH]c3ccccc23)CC1 (stereo unspecified)	-6.5%	-10.0%	-2.9	3.3%	9.2µM*	6.51µM*
O=c1oc2ccccc2c(NC2CCCC2)c1NS(=O)(=O)c1ccc(Cl)s1	-0.8%	.	.	.	.	.
COc1ccccc1Nc1ncc(C(=O)N2CCC(C(N)=O)CC2)c2ccccc12	0.0%	-6.2%	0.0	0.6%	7.0%	-1.0%
CC(O)c1cc2n(n1)CCCN(CC(=O)N1CCOc3ccccc31)C2 (stereo unspecified)	32.3%	.	.	.	.	.
O=C(Nc1cccc(CNCCc2c[nH]c3ccccc23)c1)c1ccccc1Cl	?	?	?	?	18.4µM*	?
O=C(C1CCN(c2cnn(Cc3ccccc3)c(=O)c2)C1)N1CCCC1 (stereo unspecified)	14.3%	.	.	.	.	.
COc1ccc(-c2ccc3nc(-c4cc(C)cc(C)c4)oc3c2)c(OC)c1OC	50.5%	.	.	.	.	.
O=S(=O)(Nc1nc2n(n1)C(c1ccc(F)cc1)C=C(c1ccccc1)N2)c1ccccc1 (stereo unspecified)	4.1%	.	.	.	20.6µM*	?
COCc1nn2c(=O)c(NC(=O)c3ccc(Cl)cc3)cnc2s1	9.1%	.	.	.	.	.
Cc1ccccc1NC(=O)C(C)Sc1nnc(CN2CCCC2)n1Cc1ccccc1 (stereo unspecified)	20.7%	0.3%	-22.0	-2.0%	16.4µM*	?
COc1cc(NC(=O)c2ccccc2)c(OC)cc1NC(=O)Cc1ccc(F)cc1	5.3%	-10.8%	-18.4	-24.5%	20.6µM*	-0.8%
Cc1ccc(C(=O)N2C(C(=O)NCc3ccccc3)COC23CCN(C(=O)C2CC2)CC3)cc1 (stereo unspecified)	46.5%	.	.	.	.	.
CCC(C(=O)NC1CCCC1)N(C(=O)Cn1nnc(-c2cccs2)n1)c1cnc2ccccc2c1 (stereo unspecified)	-16.8%	13.2%	43.2	-3.8%	4.1%	-9.8%
O=C(CCl)Nc1cc2[nH]c(=O)[nH]c2cc1Br	1.8%	10.3µM*	-100.7*	6.51µM*	1.84µM*	2.06µM*
Cc1ccc(Nc2c(-c3ccco3)nc3nc(C)cc(C)n23)cc1	?	-9.6%	4.7	-15.7%	?	?
O=C(c1cnc(Cc2c[nH]c3ccccc23)c(I)c1)N1CCOCC1	20µM*	.	.	.	.	.
CNc1nc(N2CCCN(C)CC2)nc2cc(OC)c(OC)cc12	.	-9.7%	.	-18.9%	11.2µM*	14.1µM*
Cc1cc(C)nc(N2CCN(C(=O)c3ccc(S(=O)(=O)N4CCCCCC4)cc3)CC2)n1	21.2%	5.4%	13.8	14.8%	16.4µM*	25.9µM*
Cc1ccc(NC(=O)COc2ccccc2C(=O)NCc2ccccc2)cc1	151.6%	3.9%[9.24 µM]	?	?	?	?
CC(=O)CC1(OC(C)=O)C(=O)N(C)c2ccccc21 (stereo unspecified)	2.5%	-21.8%	?	?	2.91µM*	3.66µM*
COc1ccc(N2CCN(C(=O)CCCCn3c(=O)[nH]c4ccsc4c3=O)CC2)cc1	-1.4%	14.5%	15.2	-11.2%	25.9µM*	?
SMILES	ALOX12 inh	HT1080NT lethal	IL1B secr inh	HT1080 IDH1KD tx	TDP1 cell noCPT	DT40 TDP1 CPT
CSCCC(NC(=O)c1ccco1)C(=O)N1CCN(C(c2ccccc2)c2ccccc2)CC1 (stereo unspecified)	-4.4%	-9.2%	?	-1.9%	16.4µM*	23.1µM*
O=C(/C=C/c1ccc2c(c1)OCO2)c1ccccn1	?	25.9µM*	-1.5	?	18.4µM*	23.1µM*
N#C/C(=C\c1ccc(O)c(O)c1)C(=O)NCCCc1ccccc1	28.2µM*!	?	-4.7	?	4.11µM*	?
COc1cc(C(=O)NNC(=S)NC(=O)c2ccc(F)cc2)cc(OC)c1OC	?	-28.0%	83.5	?	?	29.1µM*
CC(C(=O)N(C)CC(=O)Nc1ccccc1C(F)(F)F)N(C)Cc1ccccc1Br (stereo unspecified)	-3.6%	.	.	.	.	.
C=CC[n+]1c(/C=C2\C=Cc3cc(C)ccc3N2CC)ccc2ccccc21	0.0%	?	-88.1*	13µM*	0.0731µM*	0.184µM*
CC(C)NCC(O)COC1C2CC3CC(C2)CC1C3 (stereo unspecified)	-0.2%	1.7%	3.4	4.1%	16.0%	20.9%
COc1cc(OC)cc(-c2cc3ncccc3cn2)c1	31.6µM*	-2.6%	-0.2	-20.7%	?	?
O=c1ccsn1Cc1ccccc1	?	?	-100.7*	23.1µM*	0.651µM*	0.291µM*
CCOc1cccc(C(=O)NCc2nc(-c3cccs3)no2)c1	-15.3%	.	.	.	.	.
Cc1nn(-c2ccccc2)c(C)c1/C=N/NC(=O)c1ccc(F)cc1	-3.1%	4.2%	-24.3	-0.5%	-19.9%	-11.3%
c1ccc(-c2cn(C[C@H]3CC[C@@H]([C@@H]4CC[C@H](Cn5cc(-c6ccccc6)nn5)O4)O3)nn2)cc1	11.6%	-11.4%	-14.4	-17.4%	?	25.9µM*
COc1cccc(-c2c(-c3cc(OC)cc(OC)c3)n(C)c3ccc(-c4cnc(OC)nc4)cc23)c1	-1.2%	-4.0%	-4.5	1.8%	14.6µM*	?
CSc1cc(-c2ccc(Cl)cc2)n(Cc2ccccc2)c(=O)c1C#N	-2.5%	4.8%	4.4	6.3%	14.6µM*	?
Cc1ccnc(NC(=O)c2ccccc2NC(=O)C(C)(C)C)c1	0.0%	?	49.4	?	16.4µM*	18.4µM*
COc1ccccc1CNC(=O)Nc1nc(C(N)C(C)C)cs1 (stereo unspecified)	-0.4%	?	-50.9*	?	?	?
